Shown are actives, neighbours in structure and some others; about 4.6% of the full set was active somewhere.
DAX1 inh-1 = DAX1 (NR0B1) inhibitors on StAR promoter, primary screen, cell-based, luminescence, SF-1 (NR5A1), full-length DAX-1; HEK293T StAR-luciferase reporter, SF-1/DAX-1 repression relief; inhibition, % at 6.8 µM; hit rate 1.1% among 370,000; AID 652010, 2013;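 active = inhibition above the mean over all tested compounds plus 3 SD, cut at about 3.6% in these data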;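 also: 0% = DAX-1 cells with DMSO and 100% = cells lacking DAX-1 with DMSO; higher inhibition means more luminescence from relief of DAX-1 repression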
hgDAF-12 ag = H. glycines DAF-12 receptor agonists, primary screen, cell-based, luminescence, HEK293, GAL4 fusion, UAS-luciferase; HEK293 GAL4-hgDAF12 UAS-luciferase reporter, agonist luminescence; normalized to butyrate control; activation, % at 6.8 µM; hit rate 1.8% among 370,000; AID 687014, 2013;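 active = activation above a cutoff set at the mean of all screened compounds plus 3 SD, cut at about 10% in these data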;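 also: 0% = DMSO wells and 100% = sodium butyrate wells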
Wee1 stabilizer = Wee1 degradation inhibitors, primary screen, cell-based, HeLa, Wee1K328M-luciferase, luminescence; AID 1321, 2008; HeLa Luc-Wee1K328M stability; 100% = proteasome inhibitor MG132 effect; hit rate 1.2% among 220,000; reporter increase, % at 5 µM; Wee1-like protein kinase (Homo sapiens), P30291;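 active = activation above the mean of all tested compounds plus 3 SD, set per screening run, cut at about 8.8% in these data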;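 also: cells exposed to compound for 20 h before luminescence read; 0% = DMSO alone and 100% = MG132 at 30 µM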
Target sequence (P30291 whole entry K328M): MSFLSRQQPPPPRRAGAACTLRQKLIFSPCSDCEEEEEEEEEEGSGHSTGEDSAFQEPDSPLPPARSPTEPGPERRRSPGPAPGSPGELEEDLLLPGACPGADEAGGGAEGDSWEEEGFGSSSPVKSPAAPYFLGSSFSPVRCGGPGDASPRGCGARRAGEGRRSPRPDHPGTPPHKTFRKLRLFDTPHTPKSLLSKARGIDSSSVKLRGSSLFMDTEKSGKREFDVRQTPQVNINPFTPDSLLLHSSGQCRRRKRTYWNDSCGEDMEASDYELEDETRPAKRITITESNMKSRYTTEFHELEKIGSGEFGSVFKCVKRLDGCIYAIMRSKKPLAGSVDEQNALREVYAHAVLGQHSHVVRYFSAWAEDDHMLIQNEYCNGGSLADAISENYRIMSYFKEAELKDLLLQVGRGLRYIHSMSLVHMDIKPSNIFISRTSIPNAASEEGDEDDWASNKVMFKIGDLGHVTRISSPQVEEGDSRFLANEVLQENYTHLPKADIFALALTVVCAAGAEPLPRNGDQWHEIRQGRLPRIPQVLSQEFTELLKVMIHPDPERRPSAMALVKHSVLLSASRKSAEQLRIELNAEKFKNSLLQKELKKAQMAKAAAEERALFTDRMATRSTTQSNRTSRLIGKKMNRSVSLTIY
hcDAF12 agonist = H. contortus DAF-12 nuclear receptor activators, primary screen, cell-based, luminescence, HEK293, lit1-tk-luc reporter; hit rate 1.4% among 370,000; AID 652067, 2013; HEK293 hcDAF-12 lit1-tk-luc reporter; 0% DMSO, 100% Δ7-dafachronic acid; activation, % at 6.8 µM;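 active = activation above the mean of all tested compounds plus 3 SD, cut at about 5.5% in these data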;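 also: 100% = response to 3 µM Δ7-dafachronic acid high control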
ssDAF-12 act = S. stercoralis DAF-12 nuclear receptor activators, primary screen, cell-based, luminescence, HEK293, GRIP1 co-expression, lit1-tk-luc; Nuclear hormone receptor DAF-12 (Strongyloides stercoralis); HEK293 ssDAF-12/GRIP1 lit1-tk-luc reporter; % of 3 µM dafachronic acid response; activation, % at 6.8 µM; hit rate 1% among 370,000; AID 652126, 2013;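 active = activation above the mean over all tested compounds plus 3 SD, cut at about 0.9% in these data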;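 also: 0% = DMSO-only wells and 100% = 3 µM delta7-dafachronic acid wells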
DAX1 inh-2 = DAX1 (NR0B1) inhibitors, primary screen, cell-based, HEK293, Gal4-DAX1, luciferase luminescence; Nuclear receptor subfamily 0 group B member 1 (Homo sapiens), P51843; HEK293 Gal4-DAX1 luciferase reporter; hit rate 0.99% among 340,000; AID 504766, 2011; inhibition, % at 6.75 µM;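 active = inhibition above the mean over all tested compounds plus 3 SD, cut at about 4.2% in these data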;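 also: 0% = DAX1-transfected cells with DMSO and 100% = empty-vector control cells with DMSO; inhibition shows as a rise in luminescence from relieved DAX1 repression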
Active calls of the source: *; x = no result shown.

SMILES | DAX1 inh-1 | hgDAF-12 ag | Wee1 stabilizer | hcDAF12 agonist | ssDAF-12 act | DAX1 inh-2
Cc1ccc(-c2nnc(CCC(=O)N(C)Cc3nccs3)o2)s1 | 0 | 4 | -2 | 3 | 1.9* | 0
O=c1c2ccccc2oc2cc(NCCCN3CCOCC3)ccc12 | 3 | 12* | x | 4 | 0 | 2
CN1CCN(Cc2cccc(Oc3ccc(Cl)cc3)c2)CC1 | 1 | 4 | 10* | 2 | -1 | 0
COc1cc(C(=O)NCc2ccc(S(N)(=O)=O)cc2)ccc1OCC(=O)N1CCOCC1 | 1 | 2 | x | 1 | -1 | 1
CN(C)CCCN(C(=O)c1cc(Cl)sc1Cl)c1nc2cc3c(cc2s1)OCO3 | 4.1* | 3 | x | 3 | 0 | 1
Cc1occc1C(=O)Nc1ccccc1NC(=O)c1ccoc1C | 0 | -2 | -2 | 2 | -1 | 0
Fc1cccc(CSc2nc3ccncc3[nH]2)c1 | 4.4* | 4 | -3 | 2 | -1 | 1
Cc1ccc(O)c(N=Cc2cccs2)c1 | 1 | 9 | 0 | 5.8* | 0 | -1
COC(=O)c1c(NC(=O)COC(=O)c2ccc(Cl)cc2[N+](=O)[O-])sc2c1CCCCC2 | 0 | 1 | -2 | 2 | -1 | 0
COc1cc(OC)cc(C(=O)Nc2nc3ccccc3[nH]2)c1 | 0 | 8 | 4 | 3 | -1 | 1
CCc1ccc2oc(C(=O)Nc3cccnc3)c(C)c2c1 | x | x | x | x | x | 5.1*
O=C(N/N=C/C=C/c1ccc(Br)cc1)C(O)c1ccccc1 (centres undefined) | -1 | -3 | 11* | -1 | -2 | 1
CCOC(=O)C1CCN(c2ncnc3c2cnn3-c2ccc(OC)cc2)CC1 | 0 | -5 | 9.1* | -2 | -2 | 0
COC(=O)c1sc(NC(=O)c2ccc([N+](=O)[O-])o2)c(C#N)c1C | -2 | -2 | 2 | -1 | -2 | 4.7*
CCn1c(=O)[nH]n(C/C(C)=C\c2c[n+](Cc3ccc4c(c3)OCO4)c(N)[nH]2)c1=O | x | -2 | x | -2 | -2 | x
COc1ccc2nc(N)sc2c1 | 0 | 5 | 0 | 3 | -1 | 1
O=C(CC(=O)c1ccncc1)c1ccccc1 | 1 | 5 | x | 2 | -1 | 0
C[C@@H]1CN([C@@H](C)CO)C(=O)CCCn2nncc2CO[C@@H]1CN(C)C(=O)Nc1ccc2c(c1)OCO2 | -1 | 2 | x | 1 | -1 | 1
COc1cc2nc(/C=C/c3cc(OC)c(OC)c(OC)c3)sc2cc1SC | -3 | 0 | 9.7* | -5 | -2 | -3
OCc1ccnc2oc3ccccc3c12 | 0 | -3 | x | 0 | 0 | 1
O=C(CSc1nnc(-c2ccc(O)cc2)n1Cc1ccco1)c1ccccc1 | 0 | -2 | 0 | -2 | -1 | -1
COc1ccc(OC)c(NC(=O)CSc2nnc(CNC(=O)c3cccs3)o2)c1 | 0 | 0 | x | 2 | -1 | 0
O=C(CN(C(=O)C1CSC(=O)C1)c1cccc(F)c1)NC1CCCC1 (centres undefined) | 1 | 2 | 9.2* | 1 | -2 | 0
CCCCn1c(N)c(N(CC(C)C)C(=O)c2c(-c3ccccc3)noc2C)c(=O)[nH]c1=O | -1 | 0 | x | 0 | 0 | -1
CC(C)CNC(=O)c1cccc(NC(=O)CCc2ccccc2)c1 | 0 | -1 | 10* | 0 | -1 | -2
SMILES | DAX1 inh-1 | hgDAF-12 ag | Wee1 stabilizer | hcDAF12 agonist | ssDAF-12 act | DAX1 inh-2
COC(=O)CNC(=O)[C@H](Cc1ccccc1)NC1(C(=O)NCCc2c[nH]c3ccccc23)CCCCC1 | x | 0 | x | 1 | -1 | x
Cc1ccc(C(=O)N2CCN(C)CC2)cc1[N+](=O)[O-] | 0 | -3 | x | -2 | -2 | 4.6*
CCOC(=O)C(c1ccccc1)C(Nc1ccc(Cl)c(Cl)c1)c1ccccn1 (centres undefined) | 0 | 0 | 0 | 1 | 1.0* | x
O=[N+]([O-])c1cc2c(cc1CN1CCN(CCOCCO)CC1)OCO2 | 0 | -1 | x | -1 | -1 | 4.4*
N#C/C(=C\c1ccncc1)c1nc2ccccc2o1 | 0 | 4 | -2 | 4 | 0 | x
CN(C)C(=O)c1c2c(nc3ccccc13)-c1ccccc1CC2 | 0 | 0 | 8.9* | -1 | 0 | 1
Cc1ccc(C(=O)Nc2ccc(Cl)cn2)cc1 | 2 | 12* | 4 | 3 | 0 | -2
Cc1cc(NCCN2CCOCC2)n2ncc(-c3ccccc3)c2n1 | 2 | 6 | 3 | 4 | 0 | 3
C[C@H]1CN([C@@H](C)CO)C(=O)CCCn2nncc2CO[C@H]1CN(C)C(=O)NC1CCCCC1 | -1 | 0 | x | -2 | -1 | 5.1*
Cc1nonc1NC(=O)CSc1nc2cc(Cl)ccc2c2c1CCCC2 | x | x | 1 | x | x | 0
Cc1cnc(NC(=O)COc2ccccc2)s1 | 2 | 12* | -2 | 1 | 0 | 3
CCCN1CCN(CCCNC(=O)c2cc3c(=O)[nH]c4ccc(C)cc4c3s2)CC1 | 2 | -1 | 0 | -1 | 0 | 6.4*
Nc1nc(SCc2ccccc2)cc(SCc2ccccc2)n1 | 3 | 12* | x | 2 | 0 | 0
Nc1c(-c2ccc(Cl)cc2)cnn1-c1ccccc1 | 2 | 10 | x | 3 | 1 | 3
COc1ccc(C2N(c3ccc(F)cc3)C(=O)C3CCCN32)cc1 (centres undefined) | 1 | 4 | 2 | 0 | -1 | 5.2*
Cc1ccc2oc(-c3cccc(NC(=S)NC(=O)c4cccs4)c3)nc2c1 | 1 | 4 | 2 | 3 | -1 | 1
COc1ccccc1CNC(=O)C1CC(c2ccccc2[N+](=O)[O-])=NO1 (centres undefined) | 0 | 1 | -1 | 6.1* | 0 | -1
